# Source: PubChem BioAssay AID651602 (The Scripps Research Institute Molecular Screening Center, 2012)
# “And” between values parts separate entries of the source, which are not always exact repeats. Equal entries are not always repeated. The campaign covered roughly 360,000 compounds. About 950 (0.26%) were called active. The entries come from a sample that favours actives as a whole. Values without a mark were called inactive. Rule as the data show it: active = inhibition above about 11%; inactive = the rest.
# Assay: reduced absorbance of E. coli cultures with phage – HTS, RecBCD inhibitor project, primary screen (AID 651602)
# Details: growth absorbance, at 11.9 µM, hits give high values
row,Compound,inhibition
1,C/C(=N\Nc1ccc(Cl)nn1)c1ccccc1O,-5.1%
2,Cc1ccc(N)cc1CN1CCN(c2ncc(Cc3ccccc3)cn2)CC1,1.25%
3,O=C(Nc1c(Cl)c(C2CC2)nn1-c1ccccc1)C(Cl)(Cl)Cl,1.86%
4,COC(=O)N/N=C/c1c[n+]([O-])c2ccccc2[n+]1[O-],37.5% (active)
5,O=C(O)Cn1cnc2c(NCc3ccccc3)ncnc21,-1.71%
6,Nc1ncnc2c1ncn2[C@@H]1O[C@H](C(=O)N[C@@H](CCc2ccccc2)C(=O)N2CCCN(Cc3cccs3)CC2)[C@@H](O)[C@H]1O,2.53%
7,CC(C)(C)C(=O)Nc1c(Br)c(C2CC2)nn1-c1ccccc1,97.8% (active)
8,CC(C)Oc1ccc(/C=N/NC(=O)c2nnn(-c3nonc3N)c2CN(C)C2CCCCC2)cc1,2.44%
9,CC(=O)NC(c1cccs1)c1cc(Br)c2cccnc2c1O (stereo unspecified),18.8% (active)
10,Cc1cc(OC(=O)NCCc2ccc(F)cc2)ccc1F,1.19%
11,O=C(NNC(=O)c1cc(S(=O)(=O)N2CCCCC2)ccc1Cl)c1ccccc1O,1.7%
12,CC(C)C[C@H](NC(=O)CC1CCCC1)C(=O)N1CCC[C@H]1C(=O)NCc1ccccc1,-1.58%
13,NC(=S)NN=Cc1ccc(OC(=O)COc2cc(Cl)c(Cl)cc2Cl)cn1,11.6% (active)
14,CC(=NNC(N)=O)c1ccc(Cl)c(-n2cccc2)c1,5.68%
15,C=CCN=C1NC(c2ccccc2)C(C(=O)OC)=C(C)N1Cc1ccc(C(F)(F)F)cc1 (stereo unspecified),3.49%
16,O=C(CSc1ccc(-c2ccccn2)nn1)Nc1ccccc1,12.9% (active)
17,O=C(CN1CCN(c2ccc(Cl)cc2)CC1)c1ccccc1,4.29%
18,Cc1ccc(-c2cnc(C(O)c3cc(Cl)cc(Cl)c3)[nH]2)cc1 (stereo unspecified),17.1% (active)
19,C=CC[C@]12C[C@@]3(O[C@H](c4ccc(C(F)(F)F)cc4)N=C3C[C@H](c3ccc(OC)cc3)[C@H]1C)N(C1CCN(Cc3ccccc3)CC1)C2=O,6.28%
20,Cc1ccc(/C=N/NC(=O)C(NC(=O)c2ccccc2)c2n[nH]c(=O)c3ccccc23)cc1 (stereo unspecified),1.99%
21,COc1cccc(C(O)c2ncc(-c3ccc4ccccc4c3)[nH]2)c1 (stereo unspecified),12.1% (active)
22,CCOC(=O)/C=C/c1ccccc1O,4.3%
23,CC(=O)c1c(C)n([O-])c2ccccc2[n+]1=O,25.5% (active)
24,Cc1ccc(NC(=O)CCC(=O)N/N=C/c2ccco2)c(C)c1,0%
25,COc1ccccc1-c1ccc([C@@H]2C[C@H]3[C@H](CON3C)CN2S(=O)(=O)c2cc(Cl)cc(Cl)c2)cc1,3.4%
26,COc1ccccc1C(=O)N1O[C@]23C=C[C@]14C[C@@H](O)CC[C@]4(C)C2CC[C@]1(C)[C@@H]([C@H](C)/C=C/[C@H](C)C(C)C)CC[C@H]13 (stereo partly specified),3.99%

row,Compound,inhibition
1,COc1ccc2[nH]c(C)c(CCN(Cc3cccs3)C(=S)Nc3ccccc3OC)c2c1,1.75%
2,CC(C)c1ccc(NC(=O)CCN2C(=O)c3ccc([N+](=O)[O-])cc3C2=O)cc1,-0.16%
3,CCCCCCCCN1C(=O)[C@@H](CC(=O)NCc2ccccc2)C[C@@]2(C(=O)OC)C1=C[C@H](C(C)(C)C)O[C@@H]2C,1.01%
4,COc1ccc(S(=O)(=O)Nc2ccc3c(c2)C(=O)N([C@H](C)CO)C[C@H](C)[C@@H](CN(C)C)OCCCC[C@H](C)O3)cc1,2.32%
5,Nc1ncnc2c1ncn2[C@@H]1O[C@H](C(=O)N[C@@H](CCc2ccccc2)C(=O)NCC(=O)N2CCOCC2)[C@@H](O)[C@H]1O,2.03%
6,O=C(COC(=O)COc1cc(Cl)c(Cl)cc1Cl)NC1CC1,3.17%
7,Cc1cccc(C)c1NC(=O)CN1CCN(c2ccc(F)cc2)CC1,2.55%
8,O=C(C(=O)N1CCC(CNC(=O)c2cccnc2Cl)CC1)c1cccs1,2.71%
9,COC(=O)[C@H](CC(C)C)NS(=O)(=O)c1c(F)cccc1F,4.61%
10,CCOC(=O)c1ccc(NC(=O)Cn2cnc3cc(C)c(C)cc32)cc1,18.8% (active)
11,O=C(NCc1ccccc1)[C@@H]1CCCN1C(=O)[C@H]1CCCN1C(=O)c1cccc(Cl)c1,1.16%
12,COC(=O)[C@]12C[C@H](CC(=O)NCc3ccc(C)o3)C(=O)N(CCC3=CCCCC3)C1=C[C@H](C(C)(C)C)O[C@@H]2C,1.32%
13,Cc1cn([C@H]2C[C@H](O)[C@@H](/C=C/C(=O)NCCCc3ccccc3)O2)c(=O)[nH]c1=O,3.27%
14,O=C(CSc1ccc(-c2ccc(-n3cccn3)cc2)nn1)Nc1ccc([N+](=O)[O-])cc1,-0.99%
15,C[C@@H](CN1C2=NC[C@@H](Cc3ccccc3)N2C[C@H]1Cc1ccc(O)cc1)NC(=O)CCC1CCCCC1,2.48%
16,COC(=O)c1c(-c2ccc(OC)cc2)c2c(c3c4ccccc4n(S(=O)(=O)c4ccc(C)cc4)c13)C(=O)N(C)C2,1.94%
17,CCCCCCCCN1C(=O)[C@@H](CC(=O)NCCCC)C[C@@]2(C(=O)OC)C1=C[C@H](C(C)(C)C)O[C@@H]2C,3.8%
18,Cc1ccc2nc(-c3ccc(CN4CCC(n5cc(-c6ccccc6)[nH]c5=O)CC4)cc3)c(-c3ccccc3)nc2c1,2.06%
19,Cc1noc(C)c1NC(=O)Nc1ccc2c(c1)C(=O)N([C@H](C)CO)C[C@H](C)[C@H](CN(C)Cc1ccncc1)OCCCC[C@@H](C)O2,2.8%
20,O=C(NCc1ccccc1)[C@H]1CCCN1C(=O)[C@H]1CCCN1C(=O)N1CCOCC1,1.72%
21,COC(=O)C(C)N=Cc1ccccc1 (stereo unspecified),0.77%
22,COC(=O)C1=C(C)N(Cc2ccccc2C(F)(F)F)C(=NCC2CC2)NC1c1cccc(Cl)c1 (stereo unspecified),0.63%
23,N#Cc1ccc(OCCCN2CCC(C(O)(c3ccccc3)c3ccccc3)CC2)c(F)c1,0.63%
24,C[C@H](O)[C@@H]1CN2CCc3ccc(-c4ccc5c(c4)OCO5)cc3[C@@H]2C[C@@H]1N(C)C(=O)C1CCCCC1,4.59%
25,CO/N=C(\C(=O)N[C@@H]1C(=O)N2C(C(=O)O)=C(COC(C)=O)CS[C@H]12)c1csc(N)n1 (stereo in doubt),101% (active) and 100% (active) and 99.7% (active)
